Measured values published in PubChem BioAssay.
Activity calls are given as the source filed them. Unless noted, how the calls were made is not given here.

Key:
[1] = compounds binding Alexa647 anti-His antibody – biochemical, small-molecule microarray, 635 nm fluorescence, artefact control for SMM control protein annotation, primary screen (AID 1128); details: higher = more signal;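 further: score merges feature fluorescence with signal-to-noise for each printed compound spot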
[2] = test system: Human papillomavirus type 1a E7 protein (residues 1-88); experiment: HPV1a E7 small-molecule binders, primary screen, biochemical, small-molecule microarray, residues 1-88, 635 nm (AID 1129); details: small-molecule microarray binding, fluorescence 635 nm; higher = more signal
[3] = molecular target: Focal adhesion kinase 1 (Homo sapiens) (UniProt Q05397); experiment: PTK2 protein binding on printed compound slides – biochemical, small-molecule microarray, 635/667 nm fluorescence, BSA, DTT, primary screen (AID 1130); details: 635 nm fluorescence, higher = more signal;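 further: composite of spot emission at 667 nm and signal to noise over triplicate slides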
[4] = test system: Fibrinogen (Alexa647-labelled); experiment: Alexa647-fibrinogen binding to printed small molecules – biochemical, small-molecule microarray, 635/667 nm fluorescence, artefact control for SMM control-protein annotation, profiling panel (AID 1131); details: fibrinogen-A647 binding fluorescence, higher = more signal;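 further: z-score merges 667 nm fluorescence with per-spot signal-to-noise over triplicate slides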
[5] = molecular target: Follistatin (Homo sapiens) (UniProt P19883); experiment: FST protein binding to printed compounds – biochemical, small-molecule microarray, 635/667 nm fluorescence, primary screen (AID 1132); details: 635 nm fluorescence, higher = more signal
[6] = molecular target: Fibroblast growth factor 2 (Homo sapiens) (UniProt P09038); experiment: basic fibroblast growth factor binding to printed compounds – biochemical, small-molecule microarray, 635/667 nm fluorescence, primary screen (AID 1133); details: FGF2, fluorescence 635/667, higher = more signal
[7] = JC-1 mitochondrial potential readout, lung cancer cells – cell-based, A549, JC-1 fluorescence, basal, 24 h, 100 nL, profiling panel (AID 1138); details: higher = more signal;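 further: A549 lung adenocarcinoma cells under basal conditions with no added stimulus; test concentration not given here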
[8] = test system: Lefty1; experiment: Lefty1 protein binding to printed compounds – biochemical, small-molecule microarray, 635/667 nm fluorescence, primary screen (AID 1139); details: fluorescence 635/667, higher = more signal
[9] = test system: wheat germ agglutinin (Triticum aestivum), Alexa647-labelled; experiment: Alexa647-WGA lectin binding to printed small molecules – biochemical, small-molecule microarray, 635/667 nm fluorescence, artefact control for SMM control-protein annotation, profiling panel (AID 1140); details: WGA-A647 binding, 635 nm fluorescence, higher = more signal;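 further: score merges 667 nm feature emission with signal to noise over triplicate slides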
[10] = molecular target: Luciferin 4-monooxygenase (Photinus pyralis) (UniProt P08659); experiment: inhibition of purified Photinus pyralis luciferase – biochemical, luminescence, purified enzyme, 2006 set, primary screen (AID 1141); details: purified firefly luciferase, SteadyGlo luminescence, 30 min; higher = more signal, called active from +8 up or from −8 down;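 further: cell-free assay with purified firefly luciferase at 100 ng per well in PBS; test concentration not given here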
[11] = test system: Wnt5a (protein binding on small-molecule microarray); experiment: small molecules binding Wnt5a protein – biophysical, small-molecule microarray, 635/667 nm fluorescence, primary screen (AID 1142); details: 635 nm fluorescence, higher = more signal;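 further: fluorescence read at 667 nm with signal to noise per printed feature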
[12] = ATP-based viability of Huh7 replicon cells – cell-based, CellTiter-Glo luminescence, basal, 48 h, cytotoxicity control for HCV replication inhibitor project, primary screen (AID 1143); details: higher = more signal, called active from +8 up or from −8 down;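 further: Huh7 hepatoma cells carrying a hepatitis C replication reporter with no stimulus; test concentration not given here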
[13] = Pseudomonas biofilm growth suppression – PAO1 strain, BacTiter-Glo luminescence, LB-PBS, primary screen (AID 1144); details: P. aeruginosa PAO1 biofilm, 12 h, higher = more signal
[14] = basal CRE-LacZ reporter activity in PC12 – cell-based, unstimulated, primary screen (AID 1145); details: no forskolin, luminescence, 4.5 h, higher = more signal, called active from +8 up or from −8 down
[15] = forskolin-driven CRE-LacZ activity in PC12 – cell-based, CRE-LacZ reporter, forskolin-stimulated, primary screen (AID 1146); details: luminescence, 4.5 h, higher = more signal, called active from +8 up or from −8 down;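 further: PC12 cells with 6xCRE LacZ reporter stimulated by forskolin 10 µM; beta-galactosidase reporter signal reflecting CREB driven transcription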
[16] = molecular target: Streptavidin (Streptomyces avidinii) (UniProt P22629); experiment: compounds binding control protein streptavidin – biophysical, small-molecule microarray, 635/667 nm fluorescence, artefact control for SMM compound annotation, primary screen (AID 1147); details: higher = more signal;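 further: signal reflects streptavidin binding to arrayed compounds as a control protein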
[17] = probe aInhba binding on compound microarray – biochemical, small-molecule microarray, 635/667 nm fluorescence, primary screen (AID 1148); details: higher = more signal;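 further: score merges 667nm spot fluorescence with signal-to-noise for antibody binding to printed compounds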
[18] = molecular target: Torsin-1A (Homo sapiens) (UniProt O14656); experiment: TOR1A wild-type binding on microarray – cell lysate, small-molecule microarray, lysate, 635/667 nm, primary screen (AID 1149); details: COS7 hTOR1A-WT lysate, 635 nm fluorescence, higher = more signal
[19] = molecular target: Torsin-1A (Homo sapiens) (UniProt O14656); experiment: torsin A mutant lysate binding on microarrays – cell lysate, small-molecule microarray, COS7 lysate, 635/667 nm fluorescence, primary screen (AID 1150); details: COS7 hTOR1A mutant lysate, 635 nm fluorescence, higher = more signal;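 further: score pools 667 nm emission and signal to noise measuring lysate protein binding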
[20] = test system: Sonic hedgehog protein (Shh); experiment: Sonic hedgehog microarray binding compounds – biochemical, small-molecule microarray, 635/667 nm fluorescence, primary screen (AID 1151); details: 635 nm fluorescence, higher = more signal;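 further: Shh protein binding to compounds spotted on small-molecule microarray slides; score combines spot fluorescence intensity with signal-to-noise across triplicate slides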

Sequence of Luciferin 4-monooxygenase (Photinus pyralis) (P08659 whole entry, looked up): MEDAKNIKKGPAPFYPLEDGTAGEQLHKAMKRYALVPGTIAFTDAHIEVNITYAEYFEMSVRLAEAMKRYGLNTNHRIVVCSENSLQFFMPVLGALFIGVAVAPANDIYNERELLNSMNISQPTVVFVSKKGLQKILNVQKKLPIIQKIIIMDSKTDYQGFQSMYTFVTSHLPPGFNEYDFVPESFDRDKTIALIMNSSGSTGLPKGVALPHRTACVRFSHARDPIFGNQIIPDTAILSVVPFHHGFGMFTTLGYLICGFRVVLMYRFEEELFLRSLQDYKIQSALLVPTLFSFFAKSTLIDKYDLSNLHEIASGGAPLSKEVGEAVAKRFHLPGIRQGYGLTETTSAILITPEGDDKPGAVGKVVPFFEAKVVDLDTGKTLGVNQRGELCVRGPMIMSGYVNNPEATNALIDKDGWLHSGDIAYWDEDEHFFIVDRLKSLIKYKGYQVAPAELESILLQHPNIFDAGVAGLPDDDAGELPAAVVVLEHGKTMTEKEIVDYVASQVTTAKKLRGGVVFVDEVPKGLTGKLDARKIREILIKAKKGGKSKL
Sequence of Follistatin (Homo sapiens) (P19883 whole entry, looked up): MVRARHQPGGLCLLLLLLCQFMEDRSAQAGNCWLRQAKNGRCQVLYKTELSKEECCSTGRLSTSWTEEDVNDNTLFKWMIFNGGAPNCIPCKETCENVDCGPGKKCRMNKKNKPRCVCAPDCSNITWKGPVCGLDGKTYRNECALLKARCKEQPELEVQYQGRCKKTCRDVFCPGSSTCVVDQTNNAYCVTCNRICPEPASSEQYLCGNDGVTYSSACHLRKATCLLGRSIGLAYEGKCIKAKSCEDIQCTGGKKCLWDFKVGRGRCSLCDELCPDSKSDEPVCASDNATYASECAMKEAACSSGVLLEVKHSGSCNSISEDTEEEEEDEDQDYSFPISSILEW
Sequence of Streptavidin (Streptomyces avidinii) (P22629 whole entry, looked up): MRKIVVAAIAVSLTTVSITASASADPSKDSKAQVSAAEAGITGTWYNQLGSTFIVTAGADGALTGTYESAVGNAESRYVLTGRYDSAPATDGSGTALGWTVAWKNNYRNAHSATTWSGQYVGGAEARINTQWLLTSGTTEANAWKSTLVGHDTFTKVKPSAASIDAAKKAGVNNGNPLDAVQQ
Sequence of Focal adhesion kinase 1 (Homo sapiens) (Q05397 whole entry, looked up): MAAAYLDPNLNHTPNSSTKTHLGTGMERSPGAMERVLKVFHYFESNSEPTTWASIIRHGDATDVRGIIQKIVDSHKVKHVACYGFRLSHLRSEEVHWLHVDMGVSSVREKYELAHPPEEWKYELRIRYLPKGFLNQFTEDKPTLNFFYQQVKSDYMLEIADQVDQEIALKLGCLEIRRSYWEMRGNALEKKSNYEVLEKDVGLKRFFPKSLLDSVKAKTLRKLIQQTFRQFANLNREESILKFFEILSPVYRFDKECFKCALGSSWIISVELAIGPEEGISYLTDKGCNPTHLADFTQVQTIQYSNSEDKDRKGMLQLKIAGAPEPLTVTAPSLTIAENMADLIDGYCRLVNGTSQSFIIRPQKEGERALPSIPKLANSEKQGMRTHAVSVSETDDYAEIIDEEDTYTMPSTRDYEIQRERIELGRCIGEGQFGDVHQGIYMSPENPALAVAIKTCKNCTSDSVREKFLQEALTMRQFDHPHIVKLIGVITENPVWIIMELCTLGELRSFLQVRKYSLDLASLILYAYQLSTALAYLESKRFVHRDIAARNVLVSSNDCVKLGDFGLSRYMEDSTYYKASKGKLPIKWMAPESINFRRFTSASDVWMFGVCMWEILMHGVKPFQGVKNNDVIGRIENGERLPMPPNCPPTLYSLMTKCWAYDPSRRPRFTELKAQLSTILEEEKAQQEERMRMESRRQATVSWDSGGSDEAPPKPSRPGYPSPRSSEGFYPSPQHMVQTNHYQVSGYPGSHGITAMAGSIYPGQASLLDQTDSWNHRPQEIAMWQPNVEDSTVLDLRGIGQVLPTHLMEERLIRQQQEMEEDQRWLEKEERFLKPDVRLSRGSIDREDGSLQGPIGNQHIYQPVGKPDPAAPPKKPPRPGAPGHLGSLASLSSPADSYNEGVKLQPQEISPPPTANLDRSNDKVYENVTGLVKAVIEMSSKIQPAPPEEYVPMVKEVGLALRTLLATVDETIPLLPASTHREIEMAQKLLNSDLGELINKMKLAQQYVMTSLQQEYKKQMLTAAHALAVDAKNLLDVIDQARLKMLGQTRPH
Sequence of Torsin-1A (Homo sapiens) (O14656 whole entry, looked up): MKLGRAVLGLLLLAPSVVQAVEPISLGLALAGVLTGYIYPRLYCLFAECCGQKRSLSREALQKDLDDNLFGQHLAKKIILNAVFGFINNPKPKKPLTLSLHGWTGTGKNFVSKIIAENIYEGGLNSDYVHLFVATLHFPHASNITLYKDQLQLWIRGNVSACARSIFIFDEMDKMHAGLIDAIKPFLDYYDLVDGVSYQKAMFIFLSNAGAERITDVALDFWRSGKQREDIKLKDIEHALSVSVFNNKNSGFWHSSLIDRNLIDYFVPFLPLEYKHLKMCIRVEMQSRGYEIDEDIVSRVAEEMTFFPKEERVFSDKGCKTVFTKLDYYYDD
Sequence of Fibroblast growth factor 2 (Homo sapiens) (P09038 whole entry, looked up): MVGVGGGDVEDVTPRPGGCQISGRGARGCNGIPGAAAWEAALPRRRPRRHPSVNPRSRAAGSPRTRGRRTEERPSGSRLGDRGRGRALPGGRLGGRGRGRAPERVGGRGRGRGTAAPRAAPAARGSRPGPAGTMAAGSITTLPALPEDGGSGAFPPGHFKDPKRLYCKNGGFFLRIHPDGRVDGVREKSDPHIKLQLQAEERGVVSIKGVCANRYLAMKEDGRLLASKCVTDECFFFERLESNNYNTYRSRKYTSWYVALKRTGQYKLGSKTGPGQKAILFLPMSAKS

CC(C)N1CC=CC23O[C@@H]4C=CCOC(=O)[C@@H]4[C@H]2C(=O)N(CCO)[C@@H]3C1=O (stereo not given in full)
composite z-score [1]: 0.386 | composite z-score [2]: -0.586 | composite z-score [3]: -0.346 | composite z-score [4]: -0.766 | composite z-score [5]: -0.22 | composite z-score [6]: -1.33 | z-score [7]: -0.346 | composite z-score [8]: 0.103 | composite z-score [9]: -0.249 | z-score [10]: -0.0322 (inactive) | composite z-score [11]: -0.967 | z-score [12]: 0.273 (inactive) | z-score [13]: -0.289 (inactive) | z-score [14]: -1.3 (inactive) | z-score [15]: -0.67 (inactive) | composite z-score [16]: -1.05 | composite z-score [17]: -0.302 | composite z-score [18]: -2.5 | composite z-score [19]: -1.48 | composite z-score [20]: 0.643

CC(C)C[C@@H]1NC(=O)[C@H]2C[C@@H](C(=O)NCCCCCNC(=O)CS)[C@@H](c3cccc(OCCO)c3)N2C1=O
composite z-score [1]: 2.41 | composite z-score [2]: 1.21 | composite z-score [3]: 0.603 | composite z-score [4]: 0.374 | composite z-score [5]: 1.44 | composite z-score [6]: 1.7 | z-score [7]: -0.628 | composite z-score [8]: 1.35 | composite z-score [9]: 0.195 | z-score [10]: -1.15 (inactive) | composite z-score [11]: 1.1 | z-score [12]: -1.07 (inactive) | z-score [13]: 0.644 (inactive) | z-score [14]: 0.289 (inactive) | z-score [15]: 0.0824 (inactive) | composite z-score [16]: 0.024 | composite z-score [17]: -0.0112 | composite z-score [18]: 1.07 | composite z-score [19]: 0.867 | composite z-score [20]: 2.09

[N-]=[N+]=Nc1ccccc1C[C@]1(C(=O)NCCN2CCOCC2)N=C(c2ccc(OCCCO)cc2)O[C@H]1c1ccccc1
composite z-score [1]: 1.34 | composite z-score [2]: 1.27 | composite z-score [3]: 0.903 | composite z-score [4]: 0.952 | composite z-score [5]: 1.29 | composite z-score [6]: 0.877 | z-score [7]: 0.273 | composite z-score [8]: -0.246 | composite z-score [9]: 0.309 | z-score [10]: -0.683 (inactive) | composite z-score [11]: 0.577 | z-score [12]: -2.47 (inactive) | z-score [13]: 0.355 (inactive) | z-score [14]: 0.4 (inactive) | z-score [15]: -0.604 (inactive) | composite z-score [16]: -0.186 | composite z-score [17]: 0.101 | composite z-score [18]: 0.729 | composite z-score [19]: 0.749 | composite z-score [20]: 0.109

O=C1O[C@@H](c2ccccc2)[C@@H](c2ccccc2)N2[C@@H](c3ccc(OCCO)cc3)[C@]3(C(=O)Nc4ccccc43)[C@@H](C(=O)Nc3nc4ccccc4s3)[C@H]12
composite z-score [1]: 2.11 | composite z-score [2]: 1.26 | composite z-score [3]: 0.645 | composite z-score [4]: 1 | composite z-score [5]: 1.21 | composite z-score [6]: 0.79 | z-score [7]: -2.13 | composite z-score [8]: 1.28 | composite z-score [9]: 0.958 | z-score [10]: -9.09 (active) | composite z-score [11]: 0.441 | z-score [12]: -3.3 (inactive) | z-score [13]: -1.78 (inactive) | z-score [14]: 0.362 (inactive) | z-score [15]: -0.278 (inactive) | composite z-score [16]: 1.17 | composite z-score [17]: 0.289 | composite z-score [18]: 1.05 | composite z-score [19]: 1.11 | composite z-score [20]: 1.75

COc1c(C)cc(-c2cc3c(c(-c4ccc(Oc5ccccc5)cc4)n2)[Si](C(C)C)(C(C)C)OC3)cc1C
composite z-score [1]: -0.271 | composite z-score [2]: -0.582 | composite z-score [3]: -0.0939 | composite z-score [4]: -0.551 | composite z-score [5]: -0.228 | composite z-score [6]: 0.515 | z-score [7]: 0.577 | composite z-score [8]: 0.38 | composite z-score [9]: -0.0472 | z-score [10]: 0.279 (inactive) | composite z-score [11]: 0.285 | z-score [12]: -0.0304 (inactive) | z-score [13]: 0.0144 (inactive) | z-score [14]: 0.148 (inactive) | z-score [15]: 0.151 (inactive) | composite z-score [16]: -0.246 | composite z-score [17]: 0.127 | composite z-score [18]: -0.238 | composite z-score [19]: 0.164 | composite z-score [20]: 0.205

COCCOC(=O)N1C(=O)[C@@]2(c3cc(C#CCNC(N)=O)ccc31)[C@H](c1ccc(O)cc1)N1[C@H](c3ccccc3)[C@H](c3ccccc3)OC(=O)[C@H]1[C@@H]2C(=O)Nc1nc2ccccc2s1
composite z-score [1]: 0.0698 | composite z-score [2]: 0.967 | composite z-score [3]: 0.387 | composite z-score [4]: 0.558 | composite z-score [5]: 1.33 | composite z-score [6]: 1.2 | z-score [7]: -1.91 | composite z-score [8]: 0.851 | composite z-score [9]: 0.785 | z-score [10]: -2.38 (inactive) | composite z-score [11]: 0.327 | z-score [12]: -2.61 (inactive) | z-score [13]: -2.43 (inactive) | z-score [14]: -0.463 (inactive) | z-score [15]: -1.5 (inactive) | composite z-score [16]: 0.454 | composite z-score [17]: -0.102 | composite z-score [18]: 0.518 | composite z-score [19]: 0.587 | composite z-score [20]: 1.34
